Structures are written as SMILES. Several values for one entry are separate records, joined by “and”; a condition that tells them apart may be missing. Equal values may be shown once. The panel holds about 83,000 compounds, 20% with a hit somewhere; the sample as a whole holds those more often.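 48-hour exposure, single concentration, 96-well plates; percent growth endpoint where 0 means no net growth. Active: below 10.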 Values without a mark were called inactive. Activity calls are given as the source filed them.

This experiment has as its system MDA-MB-468 breast. Put plainly: NCI-60 one-dose screen, 48 h (100 = growth as untreated, 0 = no growth, -100 = all killed). To be noted: 10 µM unless noted.
Turning to `CC(C)(C)C(=O)OCOP(=O)(NCc1ccccc1)C1CCCN(O)C1=O` (stereo not given), the growth is -0.478% (active).

With `CCCCN(CCCC)P(=O)(Oc1ccccc1)Oc1ccccc1`, the growth was 39.2%.

In the case of `O=C(O)c1[nH]c(=O)[nH]c(=O)c1F`, the growth is 107%.

As to `C[C@]12CC[C@H]3[C@@H](CC=C4c5nc(N)sc5CC[C@@]43C)[C@@H]1CC[C@@H]2O`, the growth was 91.2%.

On to `[Cl][Hg][c]1ccc(Cl)s1`, for which the growth is -61% (active).

Take `OCc1ccc2c(c1)OCO2`: the growth is 97.6%.

With `NC(=O)OCC(CO)(c1ccccc1)c1ccccc1`, the growth was 93.8%.

With `COC(=O)[C@@H](C)C[C@H](Cc1ccccc1)NC(=O)c1csc([C@@H](C[C@H](C(C)C)N(C)C(=O)C2(NC(=O)[C@H]3CCCCN3C)CC2)OC(C)=O)n1`, the growth is -4.03% (active).

On to `O=[N+]([O-])/C=C/c1ccc([N+](=O)[O-])cc1`, for which the growth was 77.7%.

As for `COC(=O)[C@@]1(C)CC[C@]2(C)CC[C@]3(C)C4=CC(=O)c5c(cc(O)c(O)c5C)[C@]4(C)CC[C@@]3(C)[C@@H]2C1`, the growth was 30.1%.

With `ClCCN(CCCl)C(c1ccccc1)c1ccc(Cl)cc1` (stereo not given), the growth was 35.1%.

For the compound `COC(=O)[C@@H](C[C@H](Cc1ccccc1)NC(=O)c1csc([C@@H](C[C@H](C(C)C)N(C)C(=O)[C@@H](NC(=O)[C@H]2CCCCN2C)C(C)C)OC(C)=O)n1)NC(=O)OCc1ccccc1`, the growth was 16.5% [9.5 µM].

With `COC(=O)[C@H](C[C@H](Cc1ccccc1)NC(=O)c1csc([C@@H](C[C@H](C(C)C)N(C)C(=O)[C@@H](NC(=O)[C@H]2CCCCN2C)C(C)C)OC(C)=O)n1)NC(=O)OCc1ccccc1`, the growth is 0.51% [8.5 µM] (active).

`O=C(NCc1ccc([N+](=O)[O-])cc1)Nc1ccc(S(=O)(=O)F)cc1`: the growth was 40.4%.

Take `O=c1[nH]c(=O)[nH]c(=O)[nH]1`: the growth was 146%.

Consider `C[CH2][Sn]([Cl])([Cl])[CH2]C.Oc1ccccc1C=NCCN=Cc1ccccc1O`, for which the growth is 103%.

On to `COc1cc(N(CCCl)CCCl)ccc1C=Nc1ccccc1C(=O)O`, for which the growth is 63.3%.

On to `COc1ccccc1[As]=[As]c1ccccc1OC` (stereo not given), for which the growth is -94.8% (active).

In the case of `C=CCCCCCCCCC(=O)[O-].C=CCCCCCCCCC(=O)[O-].[Zn+2]`, the growth was 115%.

For `CC1CN1CCCCN1CC1C` (stereo not given), the growth is 101%.

For `COc1ccc(N)cc1OC`, the growth was 109%.

`O=C(CCCc1ccc(N(CCCl)CCCl)cc1)OCc1ccccc1`: the growth is 87%.

For `CC[CH2][Sn]([Cl])([Cl])[CH2]CC.Oc1ccccc1C=NCCN=Cc1ccccc1O`, the growth was -59.7% (active) and -33.9% (active).

With `CO[C@@H]([CH2][Hg][O]C(=O)c1ccccc1)[C@@H]([CH2][Hg][O]C(=O)c1ccccc1)OC`, the growth was 94%.

With `COc1ccc(C2SCC(=O)Nc3c2c(C)nn3-c2nc3ccc(C)cc3s2)cc1O` (stereo not given), the growth was 23.4%.

For `Cc1ccccc1-n1c(/C=C\c2ccccn2)nc2ccccc2c1=O`, the growth is 3.39% (active).

For the compound `Cc1nc2ccccc2c(=O)n1-c1ccccc1F`, the growth is 105%.

Take `C[C@@H]1CCC/C=C/[C@H]2C[C@@H](O)C[C@@H]2[C@@H](O)/C=C/C(=O)O1`: the growth was -21.4% (active).

With `CCC(C)[C@H]1O[C@]2(C=C[C@@H]1C)C[C@@H]1C[C@@H](C/C=C(\C)[C@@H](OC3C[C@H](OC)C(O[C@H]4C[C@H](OC)[C@@H](O)[C@H](C)O4)[C@H](C)O3)[C@@H](C)/C=C/C=C3\CO[C@@H]4[C@H](O)C(C)=C[C@@H](C(=O)O1)[C@]34O)O2` (stereo not given in full), the growth was -12.7% (active).

Regarding `COc1cc(NC(C)CCCNC2CN3CCC2CC3)c2ncccc2c1` (stereo not given), the growth was -1.39% (active).

With `COc1ccc(/C=C\c2cc(OC)c(OC)c(OC)c2)c(NS(=O)(=O)c2ccc(C)cc2)c1O`, the growth was 23.2%.

In the case of `Cc1c(C)c(N)c(C)c(C)c1N`, the growth was 61.7%.

`CC(=O)[O][Hg][c]1c(N)c(C)cc(C)c1F`: the growth is -26.7% (active).

Regarding `Fc1ccc(C2=NN(c3ccccc3)C(c3sc(N(CCCl)CCCl)nc3Cl)C2)cc1` (stereo not given), the growth was 81.4%.

As to `ClC1OC(Cl)(Cl)C(Cl)(Cl)OC1(Cl)Cl` (stereo not given), the growth was 105%.

In the case of `C=C1C(=O)OC2CC3(C)OC3C3OC3C3=CC(OC3=O)C12` (stereo not given), the growth is 32.8% and 65.2%.

Take `O=[N+]([O-])c1ccc(Br)c([N+](=O)[O-])c1`: the growth was 34%.

As for `C=CC[Se]C(=O)c1ccccc1OC(C)=O`, the growth is -16.6% (active).

On to `COC(=O)[C@@H](C)C[C@H](Cc1ccccc1)NC(=O)c1csc([C@@H](C[C@H](C(C)C)N(C)C(=O)[C@@H](NC(=O)C23CC(NC(C)=O)(C2)C3)C2CC2)OC(C)=O)n1`, for which the growth was 3.05% (active).

As for `O=P1(N(CCCl)CCCl)NCCCO1` (stereo not given), the growth is 108%.

The values are drawn from PubChem BioAssay (NCI).
